# Measured values published in publication PMC5540273 (PLoS ONE, 2017).
# “And” between values parts separate entries of the source, which are not always exact repeats. Equal entries are not always repeated. Where two headings read alike, the source gives them in different places.
# Key:
# [1] = test system: T1, RSK2(Kin.Dom.1-N-terminal); conditions: concentration: 1 μM, replicates: in singlicate, n = 1
# T1 construct: gene RPS6KA3
# [2] = test system: T2, RSK2(Kin.Dom.2-C-terminal); conditions: concentration: 1 μM, replicates: in singlicate, n = 1
# T2 construct: gene RPS6KA3
# [3] = test system: T3, RSK3(Kin.Dom.1-N-terminal); conditions: concentration: 1 μM, replicates: in singlicate, n = 1
# T3 construct: gene RPS6KA2
# [4] = test system: T4, RSK3(Kin.Dom.2-C-terminal); conditions: concentration: 1 μM, replicates: in singlicate, n = 1
# T4 construct: gene RPS6KA2
# [5] = test system: T5, RSK4(Kin.Dom.1-N-terminal); conditions: concentration: 1 μM, replicates: in singlicate, n = 1
# T5 construct: gene RPS6KA6
# [6] = test system: T6, RSK4(Kin.Dom.2-C-terminal); conditions: concentration: 1 μM, replicates: in singlicate, n = 1
# T6 construct: gene RPS6KA6
# S6K1 = conditions: concentration: 1 μM, replicates: in singlicate, n = 1
# SBK1 = conditions: concentration: 1 μM, replicates: in singlicate, n = 1
# SGK2 = conditions: concentration: 1 μM, replicates: in singlicate; n = 1
# SGK3 = conditions: concentration: 1 μM, replicates: in singlicate, n = 1
# SGK = conditions: concentration: 1 μM, replicates: in singlicate, n = 1
# SIK2 = conditions: concentration: 1 μM, replicates: in singlicate, n = 1
# SIK = conditions: concentration: 1 μM, replicates: in singlicate, n = 1
# SLK = conditions: concentration: 1 μM, replicates: in singlicate, n = 1
# SNARK = test system: T7, SNARK; conditions: concentration: 1 μM, replicates: in singlicate, n = 1
# T7 construct: gene NUAK2
# SNRK = conditions: concentration: 1 μM, replicates: in singlicate, n = 1
# SRC = conditions: concentration: 1 μM, replicates: in singlicate, n = 1
# SRMS = conditions: concentration: 1 μM, replicates: in singlicate, n = 1
# SRPK1 = conditions: concentration: 1 μM, replicates: in singlicate, n = 1
# SRPK2 = conditions: concentration: 1 μM, replicates: in singlicate, n = 1
# 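Further: KINOMEscan kinase panel screen.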
smiles,measurement,setting,value
O=C(Nc1n[nH]c2cc(-c3cccc(F)c3)ccc12)C1CC1 [SB-735464],%Inh,[1],0%
same,%Inh,[2],15%
same,%Inh,[3],2%
same,%Inh,[4],0%
same,%Inh,[5],9%
same,%Inh,[6],17%
same,%Inh,S6K1,49%
same,%Inh,SBK1,21%
same,%Inh,SGK2,0%
same,%Inh,SGK3,13%
same,%Inh,SGK,13%
same,%Inh,SIK2,0%
same,%Inh,SIK,0%
same,%Inh,SLK,11%
same,%Inh,SNARK,0%
same,%Inh,SNRK,0%
same,%Inh,SRC,0%
same,%Inh,SRMS,18%
same,%Inh,SRPK1,36%
same,%Inh,SRPK2,4%
Fc1ccc(-c2nn3c(OCC(F)(F)F)cccc3c2-c2ccncc2)cc1 [GW514784],%Inh,[1],0%
same,%Inh,[2],0%
same,%Inh,[3],3%
same,%Inh,[4],8%
same,%Inh,[5],0%
same,%Inh,[6],89%
same,%Inh,S6K1,0%
same,%Inh,SBK1,2%
same,%Inh,SGK2,9%
same,%Inh,SGK3,0%
same,%Inh,SGK,15%
same,%Inh,SIK2,0%
same,%Inh,SIK,0%
same,%Inh,SLK,0%
same,%Inh,SNARK,0%
same,%Inh,SNRK,0%
same,%Inh,SRC,0%
same,%Inh,SRMS,0%
same,%Inh,SRPK1,29%
same,%Inh,SRPK2,0%
CSc1ccc(-c2cc3ncnc(SCC(=O)O)c3s2)cc1,%Inh,[1],0%
same,%Inh,[2],0%
same,%Inh,[3],0%
same,%Inh,[4],20%
same,%Inh,[5],0%
same,%Inh,[6],19%
same,%Inh,S6K1,0%
same,%Inh,SBK1,0%
same,%Inh,SGK2,0%
same,%Inh,SGK3,6%
same,%Inh,SGK,0%
same,%Inh,SIK2,0%
same,%Inh,SIK,25%
same,%Inh,SLK,0%
same,%Inh,SNARK,0%
same,%Inh,SNRK,0%
same,%Inh,SRC,0%
same,%Inh,SRMS,0%
same,%Inh,SRPK1,0%
same,%Inh,SRPK2,100%
COCCNC(=O)c1ccc(-c2cc(C(=O)NC3CC3)cc(F)c2C)cc1 [GW868318],%Inh,[1],40%
same,%Inh,[2],29%
same,%Inh,[3],16%
same,%Inh,[4],0%
same,%Inh,[5],41%
same,%Inh,[6],0%
same,%Inh,S6K1,29%
same,%Inh,SBK1,48%
same,%Inh,SGK2,20%
same,%Inh,SGK3,21%
same,%Inh,SGK,36%
same,%Inh,SIK2,0%
same,%Inh,SIK,6%
same,%Inh,SLK,0%
same,%Inh,SNARK,16%
same,%Inh,SNRK,16%
same,%Inh,SRC,23%
same,%Inh,SRMS,24%
same,%Inh,SRPK1,7%
same,%Inh,SRPK2,0%
COc1ccc(Nc2nccc(N3CCC(NC(=O)Nc4cccc(C(C)=O)c4)C3)n2)cc1 (centres unmarked) [GSK1379731],%Inh,[1],0%
same,%Inh,[2],0%
same,%Inh,[3],1%
same,%Inh,[4],0%
same,%Inh,[5],0%
same,%Inh,[6],2%
same,%Inh,S6K1,9%
same,%Inh,SBK1,20%
same,%Inh,SGK2,0%
same,%Inh,SGK3,0%
same,%Inh,SGK,0%
same,%Inh,SIK2,0%
same,%Inh,SIK,0%
same,%Inh,SLK,0%
same,%Inh,SNARK,0%
same,%Inh,SNRK,0%
same,%Inh,SRC,0%
same,%Inh,SRMS,0%
same,%Inh,SRPK1,6%
same,%Inh,SRPK2,0%
O=C1NC(=O)C(N2CCc3ccccc32)=C1c1cccc(Cl)c1 [SB-408010],%Inh,[1],0%
same,%Inh,[2],0%
same,%Inh,[3],10%
same,%Inh,[4],21%
same,%Inh,[5],35%
same,%Inh,[6],11%
same,%Inh,S6K1,0%
same,%Inh,SBK1,5%
same,%Inh,SGK2,0%
same,%Inh,SGK3,0%
same,%Inh,SGK,0%
same,%Inh,SIK2,0%
same,%Inh,SIK,12%
same,%Inh,SLK,26%
same,%Inh,SNARK,2%
same,%Inh,SNRK,0%
same,%Inh,SRC,10%
same,%Inh,SRMS,0%
same,%Inh,SRPK1,14%
same,%Inh,SRPK2,9%
Cl.Cl.Cl.Fc1ccc(-c2ncn(C3CCNCC3)c2-c2ccnc(Nc3ccccc3)n2)cc1 [SB-238039],%Inh,[1]; 1 µM,41% and 35%
same,%Inh,[2]; 1 µM,16% and 0%
same,%Inh,[3]; 1 µM,0% and 15%
same,%Inh,[4]; 1 µM,18% and 32%
same,%Inh,[5]; 1 µM,19% and 0%
same,%Inh,[6]; 1 µM,88% and 80%
same,%Inh,S6K1; 1 µM,5% and 0%
same,%Inh,SBK1; 1 µM,36% and 0%
same,%Inh,SGK2,2%
same,%Inh,SGK3; 1 µM,8% and 12%
same,%Inh,SGK; 1 µM,41% and 0%
same,%Inh,SIK2; 1 µM,65% and 46%
same,%Inh,SIK; 1 µM,1% and 4%
same,%Inh,SLK; 1 µM,28% and 0%
same,%Inh,SNARK; 1 µM,9% and 0%
same,%Inh,SNRK; 1 µM,0% and 10%
same,%Inh,SRC; 1 µM,0% and 4%
same,%Inh,SRMS; 1 µM,29% and 0%
same,%Inh,SRPK1; 1 µM,7% and 0%
same,%Inh,SRPK2; 1 µM,7% and 0%
CC(C)(C)n1cnc2c(N)ncnc21 [SKF-97359],%Inh,[1],0%
same,%Inh,[2],18%
same,%Inh,[3],2%
same,%Inh,[4],18%
same,%Inh,[5],0%
same,%Inh,[6],46%
same,%Inh,S6K1,5%
same,%Inh,SBK1,0%
same,%Inh,SGK2,0%
same,%Inh,SGK3,0%
same,%Inh,SGK,0%
same,%Inh,SIK2,0%
same,%Inh,SIK,0%
same,%Inh,SLK,0%
same,%Inh,SNARK,0%
same,%Inh,SNRK,0%
same,%Inh,SRC,0%
same,%Inh,SRMS,0%
same,%Inh,SRPK1,0%
same,%Inh,SRPK2,36%
CNc1ncnc2[nH]ncc12 [SKF-18355],%Inh,[1],46%
same,%Inh,[2],0%
same,%Inh,[3],5%
same,%Inh,[4],22%
same,%Inh,[5],16%
same,%Inh,[6],0%
same,%Inh,S6K1,24%
same,%Inh,SBK1,0%
same,%Inh,SGK2,0%
same,%Inh,SGK3,0%
same,%Inh,SGK,6%
same,%Inh,SIK2,0%
same,%Inh,SIK,0%
same,%Inh,SLK,10%
same,%Inh,SNARK,0%
same,%Inh,SNRK,0%
same,%Inh,SRC,17%
same,%Inh,SRMS,22%
same,%Inh,SRPK1,0%
same,%Inh,SRPK2,0%
[2H]C([2H])(c1cccc(C(F)(F)F)c1C)n1ccn2c(=O)nc(N3CCOCC3)cc12 [GSK2336394],%Inh,[1],0%
same,%Inh,[2],18%
same,%Inh,[3],9%
same,%Inh,[4],0%
same,%Inh,[5],0%
same,%Inh,[6],21%
same,%Inh,S6K1,12%
same,%Inh,SBK1,24%
same,%Inh,SGK2,1%
same,%Inh,SGK3,0%
same,%Inh,SGK,0%
same,%Inh,SIK2,0%
same,%Inh,SIK,0%
same,%Inh,SLK,22%
same,%Inh,SNARK,0%
same,%Inh,SNRK,0%
same,%Inh,SRC,0%
same,%Inh,SRMS,0%
same,%Inh,SRPK1,37%
same,%Inh,SRPK2,0%
